Test results taken from PubChem BioAssay (EPA / NIEHS).
Active and inactive are the calls of the source. The calls were made as follows: active = hit-call score of the fitted dose curve at least 0.9, where 1 is the maximum; inactive = score below 0.9.

Assay: ATG_GLI_CIS: Attagene CIS-FACTORIAL HepG2 Assay for human Zinc Finger Protein GLI1 (AID 2282945)
Details: HepG2, Attagene cis-factorial reporter mRNA, GLI element; actives raise or lower the signal
Experimental: ATG_CIS is a cell-based, multiplexed-readout assay that uses HepG2, a human liver cell line, with measurements taken at 24 hours after chemical dosing in a 24-well plate.ATG_GLI_CIS is one of 52 assay component(s) measured or calculated from the ATG_CIS assay. It is designed to make measurements of mRNA induction, a form of inducible reporter, as detected with fluorescence intensity signals by Reverse transcription polymerase chain reaction (RT-PCR) and Capillary electrophoresis technology.Data from the assay component ATG_GLI_CIS was analyzed into 1 assay endpoint. This assay endpoint, ATG_GLI_CIS, was analyzed with bidirectional fitting relative to DMSO as the negative control and baseline of activity. Using a type of inducible reporter, measures of mRNA for gain or loss-of-signal activity can be used to understand the reporter gene at the transcription factor-level as they relate to the gene GLI1. Furthermore, this assay endpoint can be referred to as a primary readout, because this assay has produced multiple assay endpoints where this one serves a reporter gene function. To generalize the intended target to other relatable targets, this assay endpoint is annotated to the dna binding intended target family, where the subfamily is zinc finger.
Human liver HepG2 cells are transiently transfected with multiple reporter transcription units (MRTUs) in 6-well plates using FuGene 6 reagent (Roche; 3 ml FuGene/1 mg DNA). The MRTU constructs are regulated by a cis-regulating element (promoter). […] A major difference between the CIS and TRANS system is that in CIS activities of endogenous TFs are measured, whereas the TRANS assay evaluates changes in activities of exogenous, chimeric NR-Gal4 proteins. […] At the end of 24 hour incubation, total RNA was isolated using TriZol reagent (Invitrogen). The isolated RNA is then reverse-transcribed using oligo(dT) primer and Mo-MLV reverse transcriptase (Invitrogen) with DNAse I (Ambion) treatment for 30 min. The one-tenth of the produced cDNA was amplified by PCR using Taq DNA polymerase (Invitrogen) and two reporter sequence-specific primers. The PCR products were fluorescently labeled by primer extension with 6-arboxyfluorescein (6-FAM) 5'-labeled reporter sequence-specific primer (2 min at 95 C, 20 s at 68 C and 10 min at 72 C) and these products were digested with 5U of HpaI (New England Biolabs) for 2h at 37 C. The fragments were purified using Qiaquick PCR columns (Qiagen), analyzed on an ABI 3130xL genetic analyzer (Applied Biosystems) with peak positions identified by using a set of X-rhodamine (ROX)-labeled MapMarker1000 molecular weight standards (BioVentures). The raw capillary electrophoresis data was processed using Attagraph software (Attagene).

Structure (SMILES) | AC50 | outcome
Nc1ccccc1C(=O)Oc1ccc2ccccc2c1 | 70.9 µM (active) | –
CC1(C)CC(=O)CC(C)(C)N1[O] | – | inactive
C[C@]12CC[C@H]3[C@@H](CC[C@@]45O[C@@H]4C(O)=C(C#N)C[C@]35C)[C@@H]1CC[C@@H]2O | – | inactive
CCNCC | – | inactive
CC1(C)C(=O)NC(=O)NC1=O | – | inactive
C[N+](C)(C)CC(=O)O | – | inactive
O=P(O)(Oc1ccccc1)Oc1ccccc1 | – | inactive
CC(C)COP(=O)(OCC(C)C)OCC(C)C | – | inactive
C=CC(=O)OCCO | – | inactive
c1ccc2c(c1)CCCC2 | – | inactive
COCC(=O)N(c1c(C)cccc1C)N1CCOC1=O | – | inactive
Cc1ccc(C)c2ccccc12 | – | inactive
CC[N+](=O)[O-] | – | inactive
CCC1CCC(=O)O1 (stereo not given) | – | inactive
C=COCCCl | – | inactive
COC(=O)COc1ccc(Cl)cc1Cl | – | inactive
CC1OC(C)OC(C)O1 (stereo not given) | – | inactive
[CH3][Sn]([Cl])([Cl])[Cl] | – | inactive
COc1cc(OC)nc(Oc2cccc(Oc3nc(OC)cc(OC)n3)c2C(=O)O)n1 | – | inactive
O=C(NC(=O)c1c(F)cccc1F)Nc1ccc(Oc2ccc(C(F)(F)F)cc2Cl)cc1F | – | inactive

Structure (SMILES) | AC50 | outcome
O=C(O)c1cc[c]([Hg][Cl])cc1 | – | inactive
N#CCNCC#N | – | inactive
C=CC(=O)OC | – | inactive
C=C(Cl)CCl | – | inactive
[CH3][Sn]([CH3])([Cl])[Cl] | – | inactive
COC(C)(C)CCC[C@H](C)C/C=C/C(C)=C/C(=O)OC(C)C | 145 µM (active) | –
O=C1C(Cl)=C(Cl)C(=O)C(Cl)=C1Cl | – | inactive
NNc1ccccc1 | – | inactive
CC(=O)/C=C/c1ccccc1 | – | inactive
O=c1c2ccccc2c(=O)c2c1cc(Cl)c1[nH]c3c([nH]c12)c(Cl)cc1c(=O)c2ccccc2c(=O)c13 | – | inactive
C=Cc1cccc(CCl)c1 | – | inactive
O=C(O)COc1ccccc1 | – | inactive
CCOP(=O)(OCC)Oc1ccc([N+](=O)[O-])cc1 | – | inactive
C[N+](C)=CCl | – | inactive
C[C@]12CC[C@H](O)C[C@H]1CC[C@@H]1[C@@H]2C[C@@H](O)[C@]2(C)[C@@H](C3=CC(=O)OC3)CC[C@]12O | – | inactive
CC1CCCC1.[C-]#[O+].[C-]#[O+].[C-]#[O+].[Mn] | – | inactive
ClC1=C(Cl)[C@]2(Cl)[C@@H]3[C@@H](Cl)[C@H](Cl)C[C@@H]3[C@@]1(Cl)C2(Cl)Cl | – | inactive
O=C(CCN1CC1)OCC(CO)(COC(=O)CCN1CC1)COC(=O)CCN1CC1 | – | inactive
CCCCOC(=O)CCC(=O)OCCCC | – | inactive
ClCCCCCCCl | – | inactive
